This is part of a sample that, as a whole, favours compounds with a hit. Of some 83,000 tested, about 20% had one in any assay.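 Assay: single dose, 48 h. Readout: percent growth (0 = no net growth; negative = cell death). Active: <10.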 The source made the active and inactive calls.
tested on: MDA-MB-231 breast; experiment: NCI-60 one-dose screen, 48 h (100 = growth as untreated, 0 = no growth, -100 = all killed); conditions: 10 µM unless noted

SMILES	growth
O=C(Nc1cccc(-n2cc(-c3ccncc3)c(-c3ccc(O)c(Cl)c3)n2)c1)Nc1ccc(Cl)c(C(F)(F)F)c1	-34.8% (active)
CCOc1ccccc1C(=O)OCC(=O)Nc1cccc(S(=O)(=O)N(C)C)c1	110% (inactive)
Cn1c(N)c(N=O)c(=O)[nH]c1=O	112% (inactive)
Cc1nn(-c2ccc(Br)cc2)c2nc3c(nc12)C(=O)C(=O)c1ccccc1-3	78.7% (inactive)
Cc1nn(-c2ccccc2)c2nc(Cl)c(/C=C/C(=O)c3ccccc3)c(-c3ccccc3)c12	111% (inactive)
S=C(Nc1ccc(C2=NCCN2)cc1)Nc1ccc(C2=NCCN2)cc1	113% (inactive)
COc1ccc(C(=O)/C=C/c2c(Cl)nc3c(c(C)nn3-c3ccccc3)c2-c2ccc(Br)cc2)cc1	105% (inactive)
O=C1c2ccccc2-c2c1nc1ccccc1[n+]2[O-]	108% (inactive)
Cc1c(C(N)=O)sc2c1c(=O)n(Cc1ccccc1)c1nnc(S(=O)(=O)CC(=O)Nc3ccc(Cl)cc3)n21	20.5% (inactive)
OCCOc1c(Cl)cc(Cl)cc1Cl	87.3% (inactive)
O=C1Nc2ccc(F)cc2/C1=C/c1nc(-c2ccc(F)cc2)n2ccccc12	80% (inactive)
CCOC(=O)C(C(C)=O)c1nc2sc3cc(Cl)ccc3n2c(=N)c1C#N (stereo not drawn)	62.4% (inactive)
Cc1nn(-c2ccc(Cl)cc2)c2nc3c(nc12)c(=O)oc1ccccc13	110% (inactive)
Cc1nn(-c2ccccc2)c2ncc3c(c12)C(=O)N(Cc1ccccc1)C3=O	14.3% (inactive)
OC(CCC(O)(c1ccccc1)c1ccccc1)(c1ccccc1)c1ccccc1	81.5% (inactive)
S=C(c1ccccc1)N1CCN(c2cccc(Cl)c2)CC1	105% (inactive)
COc1cc(OC)c2cc(C(=O)O)c(=O)oc2c1	94.3% (inactive)
Cc1c(C(N)=O)sc2ncn(Cc3ccccc3)c(=O)c12	102% (inactive)
O=C1CN(CO)C(=O)CN1CO	108% (inactive)

SMILES	growth
O=C(COC(=O)[C@H](C[Se][Se]C[C@H](NC(=O)c1ccc(Br)cc1F)C(=O)OCC(=O)c1ccc(F)cc1)NC(=O)c1ccc(Br)cc1F)c1ccc(F)cc1	-82.2% (active)
CCOC(=O)C1C(=O)OC2CCCCC21 (stereo not drawn)	101% (inactive)
COC(=O)[C@]1(CCSC)N[C@H](c2cn(-c3ccccc3)nc2C)[C@@H]2C(=O)N(c3ccccc3)C(=O)[C@@H]21	109% (inactive)
Cc1c(C(N)=O)sc2c1c(=O)n(Cc1ccccc1)c1nnc(SCC(=O)Nc3ccc(Cl)cc3)n21	-6.85% (active)
O=C1OC(c2ccc(-c3ccccc3)cc2)=C/C1=C/c1cccs1	75.3% (inactive)
Oc1ccccc1/C=N\Nc1ccccc1	26.7% (inactive)
CCCCn1c(Cc2ccc(Cl)cc2)nc2cc(OC)c(OC)cc2c1=O	70.2% (inactive)
Cn1[nH]cc(/C=N/C(N)=O)c1=O	101% (inactive)
Cc1[nH]n(C(N)=S)c(=O)c1N=Nc1ccc(F)c(Cl)c1	89.1% (inactive)
CCSc1nnc2n(Cc3ccccc3)c(=O)c3c(C)c(C(N)=O)sc3n12	103% (inactive)
Cc1cc(C)c(OC(=O)CSc2nc3ccccc3c(=O)n2CCc2ccccc2)cc1C	80.1% (inactive)
NC(=O)SCC(=O)Nc1ccccc1-c1ccccc1	99.7% (inactive)
Cc1nn(-c2ccc(Cl)cc2)c2nc3c(nc12)C(=O)C(=O)c1ccccc1-3	40.4% (inactive)
O=C(c1ccccc1)c1ccccc1Cl	105% (inactive)
COc1cc(OC)c2sc(-c3ccc(-n4cncc4-c4ccc(N)cc4)cc3)nc2c1	87.3% (inactive)
O=C(CSc1nc2c(n1Nc1ccccc1)-c1ccccc1SC2)Nc1nc(-c2ccc(Cl)cc2)cs1	75.1% (inactive)
CN=C(NC)N/N=C(C)\C=N\NC(=NC)NC	97.8% (inactive)
OC(Cc1cccnc1)c1ccccc1 (stereo not drawn)	92.1% (inactive)
N#Cc1c(N2CCOCC2)nc2sc3cc(Cl)ccc3n2c1=N	75.9% (inactive)

Reference: PubChem BioAssay (NCI)
